# Screening data: PubChem BioAssay, National Center for Advancing Translational Sciences (NCATS)
# Compounds with a hit are over-represented: about 6% of the library has one in this group of screens.
# D3 ag: agonists of human D3 dopamine receptor; P35462; D3R DiscoveRx beta-arrestin cells, luminescence, 90 min; max activation, %; hit rate 0.58% among 410,000; in the data active = max activation above about 30%; also: 0% is about no effect
# Target sequence (P35462 whole entry, looked up): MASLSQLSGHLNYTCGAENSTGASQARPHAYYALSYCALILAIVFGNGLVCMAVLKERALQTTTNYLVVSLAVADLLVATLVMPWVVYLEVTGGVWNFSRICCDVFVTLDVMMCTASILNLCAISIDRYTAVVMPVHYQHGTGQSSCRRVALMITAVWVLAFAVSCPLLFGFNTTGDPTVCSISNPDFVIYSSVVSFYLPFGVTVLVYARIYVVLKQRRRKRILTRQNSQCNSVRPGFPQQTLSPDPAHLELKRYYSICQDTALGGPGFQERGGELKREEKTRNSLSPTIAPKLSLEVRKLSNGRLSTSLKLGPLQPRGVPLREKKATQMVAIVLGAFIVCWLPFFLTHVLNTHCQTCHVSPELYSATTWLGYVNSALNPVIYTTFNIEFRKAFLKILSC
#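 Cells at 1500/well, incubated overnight, then treated with pinned compounds (dopamine as control) for 90 min at 37 degrees C. DiscoveRx reagent added for 30 - 60 minutes at room temperature; luminescence read.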
# D3 antag: blocks the human D3 dopamine receptor. hit rate 2.5% among 360,000. P35462. D3R cells, DiscoveRx beta-arrestin luminescence, antagonist mode; stronger effect = lower value. max response, negative = inhibition, %; in the data active = max response below about -50%; inconclusive = no clear call, values can overlap the other calls; also: % is scaled to controls: 0 for no effect and ±100 for the full control effect
#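 Cells plated overnight at 1500 cells/well, then exposed to library compounds with dopamine controls for 90 minutes at 37 degrees C. DiscoveRx reagent added for 30–60 minutes at room temperature; luminescence read, quantitative HTS format.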
# BCR signal inh: inhibitors of chronic active B-cell receptor signaling; ABC-DLBCL IkBa-CBG/CBR reporter, luminescence ratio, 4 h; Potency, µM (doses to about 46.1 µM), for inactives: at the top dose activity change, negative = inhibition, actives largely listed as inhibitors; hit rate 0.05% among 340,000; AID 493014; active = well fitted inhibition curve with a large enough effect in the signal ratio, with a control signal flat, not every such curve was filed as active; inconclusive = small, poorly fitted or top-dose-only effect, or effect the other way, or a change in a side signal; the % refers to the signal ratio;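 also: potency is read from the fitted curve at half-maximal effect; plate controls were basal doxycycline-induced cells for no effect and cells given 10 µM MG132 for full effect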
#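 TMD8 human ABC-DLBCL cells with doxycycline-inducible IκBα–green luciferase fusion and unfused red luciferase, in 0.5% FBS medium; compounds up to 46 uM, 4 h at 37C. Green/red luminescence ratio, filter-overlap corrected, fitted to concentration-response curves.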
# D1 antag: antagonists of human D1 dopamine receptor. activity change, negative = inhibition, % at 10 µM. hit rate 3.2% among 360,000. P21728. HEK293 TREx D1 cells, calcium flux, dopamine EC80; stronger effect = lower value. AID 504652; in the data active = activity change below about -30%; also: % is scaled to controls: 0 for no effect and ±100 for the full control effect
#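 Antagonism measured as reduced calcium response to an EC80 dopamine addition following 180 s compound pre-read; cells were inducible HEK293 Trex D1 plated overnight at 30 C, read kinetically at 1 cycle/sec.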
# D1 agonist: activates the human D1 dopamine receptor; P21728; HEK293 T-REx D1 cells, calcium flux, agonist mode; activation, % at 2 µM; hit rate 1% among 360,000; AID 504660; in the data active = activation above about 30%; also: 0% is about no effect
#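 Tetracycline-induced HEK293 TREx D1 cells, force-coupled to calcium signalling, were dye-loaded with a no-wash calcium kit. Compound was pin-added after a 10 s baseline. Fluorescence was read kinetically at 1 cycle/s for 180 s, with calcium rises flagged as agonism.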
# D1 PAM: potentiators of human D1 dopamine receptor | HEK293 TREx D1 cells, calcium flux, dopamine EC20 potentiation | potentiation, % at 10 µM | hit rate 0.036% among 360,000; in the data active = potentiation above about 30%; also: 0% is about no effect
# * marks the source's active call; other numbers are inactive results; ? = inconclusive; · = not tested or not shown.
SMILES,D3 ag,D3 antag,BCR signal inh,D1 antag,D1 agonist,D1 PAM
CCNc1nc(N)nc(Oc2ccc(OCC(=O)OC)nn2)n1,-5,·,·,-7,0,0
O=C(COC(=O)CC1CCCC1)Nc1cccc(F)c1,6,10,?,-31*,1,2
CCOCCCNc1nc2c(C)cccn2c(=O)c1/C=C1\SC(=S)N(CC(C)C)C1=O,0,-22,10%,-11,30*,-4
CC(O)[C@H]1CC[C@H]2[C@@H]3CC[C@H]4C[C@@H](O)CC[C@]4(C)[C@H]3C(=O)C[C@]12C (some centres not stated),-3,-17,3%,-3,8,-3
Cc1nc(Cn2c3ccc(NC(=S)NC4CCCCC4)cc3c(=O)n2C)cs1,-9,0,·,·,·,·
CCN1C(=O)C(CC(=O)NCCc2ccccc2)N(NC(=O)c2ccc(Br)cc2)C1=S (configuration not stated),1,7,·,·,·,·
CCN(CC)C(=O)[C@H]1C[C@H](CC(=O)NCCC2=CCCCC2)C(=O)N2CCc3c([nH]c4cc(CCC(=O)N(C)C)ccc34)[C@]12C,9,20,-4%,·,·,·
N#Cc1c(-c2ccc(F)cc2)c2c([nH]c1=O)-c1ccccc1OC2,1,42,15%,-6,1,-1
COc1ccc(C(CNC(=O)c2cc3ccccc3o2)N2CCCC2)cc1 (configuration not stated),-30,-84*,-7%,12,9,·
CC1CCCN(CCOc2ccc3ccccc3c2Br)C1 (configuration not stated),-17,-96*,?,·,-1,-5
Cc1[nH]cnc1CSCc1ccc(Cl)cc1,-2,-18,-1%,-4,36*,-9
C/C(=N\NC(=S)NCc1ccccc1)c1ccccc1,-3,-28,?,14,1,0
O=C(CN1C(=O)COc2ccccc21)NCCN1CCC(Cc2ccccc2)CC1,-29,-57*,-22%,-10,10,-8
O=C1C=CC2(O[C@H](c3ccccc3)[C@@H](c3ccccc3)O2)[C@H](Sc2ccccc2O)C1,-15,-118*,·,·,·,·
N#C/C(=N\Nc1cccc(C(F)(F)F)c1)C(=O)c1ccsc1,6,-6,?,-32*,22,-3
COc1ccc(N2CCN(CC(O)COc3ccc(C(C)(C)C)cc3)CC2)cc1 (configuration not stated),-4,·,·,-13,1,0
COC(=O)CCc1ccc(OCC(O)CNC(C)C)cc1 (configuration not stated),0,-14,·,·,·,·
Cc1ccc(NC(=O)CN2CCN(C(=O)C3CC3)CC2)c(F)c1,-5,-13,·,·,·,·
COc1ccc(CNC(=O)Cc2ccc(NC(=O)N3CCSc4ncccc43)cc2)cc1OC,-4,·,·,-2,2,-1
CCOC(=O)c1cccc(NC(=O)c2ccc3c(c2)nnn3C2CCCC2)c1,-7,·,·,3,12,-4
O=C(NC1CC1)C1=C[C@H](c2csc3ccccc23)C[C@H](OCc2ccc(CO)cc2)O1,4,-26,?,-4,2,-3
O=S(=O)(CCNCc1ccccc1)NC1CCCCC1,-41,-50*,·,·,·,·
Cc1nn(C2CCS(=O)(=O)C2)c(Cl)c1/C=C/C(=O)OCC(=O)c1cc(C)n(-c2ccc(F)cc2)c1C (configuration not stated),2,-3,-2%,-31*,9,-6
Cc1ccc(NC(=O)CN2C(=O)CC(c3ccco3)Sc3ccccc32)cc1Cl (configuration not stated),1,·,·,4,3,-5
Cc1cccc(N2CCN(S(=O)(=O)c3cc(Cl)ccc3Cl)CC2)c1C,65*,·,·,-4,1,-2
SMILES,D3 ag,D3 antag,BCR signal inh,D1 antag,D1 agonist,D1 PAM
CC(C)[C@H](Nc1ccc(C(F)(F)F)cc1[N+](=O)[O-])C(=O)O,-2,-14,1%,7,0,1
CCOc1ccc(NC(=O)Cn2cnc3c(oc4ccccc43)c2=O)cc1,1,·,·,2,0,-2
O=C(CN1CCc2ccccc2C1)Nc1ccc(Br)cc1,-3,-52*,-7%,1,3,-2
CCc1sc(C(=O)NC2CCN(C)CC2)cc1Br,7,-10,?,-19,36*,-10
COc1ccc(CN2C3CCCC2CC(NC(=O)Nc2ccccc2)C3)cc1 (configuration not stated),-7,-64*,0%,-7,8,-8
CCC(C(=O)Nc1ccc(C(=O)Nc2ccccc2C(=O)O)cc1)c1ccccc1 (configuration not stated),17,35,-2%,-65*,2,-5
CCOc1ccccc1CN1CCC(Oc2cccc(C(=O)NCCOC)c2)CC1,-13,-19,-1%,-48*,3,-8
Cc1ccc(C)c(NS(=O)(=O)c2cc(C(=O)NCc3ccccn3)ccc2Cl)c1,1,20,-10%,-14,0,12
COC(=O)C1CCN(C2CN(Cc3ccc([N+](=O)[O-])cc3)S(=O)(=O)C2)CC1 (configuration not stated),-2,-29,·,·,·,·
COc1cc(C(=O)N/N=C/c2ccc(OC)c(CN3CCN(c4ccc(F)cc4)CC3)c2)ccc1O,-13,-75*,?,-1,6,-8
CCCOc1ccc(CNC(=O)c2ccc3c(c2)N(CC)CCS3)cc1,-14,-65*,0%,-1,5,-12
COc1ccc(-n2nc3c(N4CCC(C(=O)NCc5cccc(C)c5)CC4)nnc(C)c3c2C)cc1,5,-59*,?,43,3,12
Cc1ccc(C(=O)c2ccccc2C(=O)OCC(=O)Nc2cccc([N+](=O)[O-])c2)cc1,-15,17,?,-11,2,-9
COC(=O)c1scc(C)c1NC(=O)c1ccccc1F,4,-2,?,-37*,1,-4
CCCCOc1cccc(C(=O)Nc2ccc(N3CCN(CC)CC3)cc2)c1,-10,16,?,-51*,7,-8
Nc1cc(S(=O)(=O)Nc2ccc(Cl)cc2)ccc1N1CCOCC1,-1,-18,-11%,-15,15,-7
Cc1nc2c(OCCOc3ccccc3)cccn2c1N(C)C(=O)CCC1CCCC1,0,8,·,·,·,·
COc1ccc(CNC(=O)Cn2c(=O)nc(-c3ccccc3)c3ccccc32)cc1OC,33*,·,·,9,1,0
Cc1ccc(S(=O)(=O)N2CCC(C(N)=O)CC2)cc1[N+](=O)[O-],1,-7,7%,-39*,-3,-1
CCCc1nc2c3ccccc3ccn2c1Cc1ccccc1,4,4,·,·,·,·
O=Cc1c(NCc2ccc(Cl)cc2)c2ccccc2[nH]c1=O,-10,1,-3%,-37*,4,-6
